In PubChem BioAssay (EPA / NIEHS):
Records with an inconclusive call do not appear. Active and inactive are the calls of the source. The calls were made as follows, unless noted: active = hit-call score of the fitted dose curve at least 0.9, where 1 is the maximum; inconclusive = response in the unintended direction; inactive = score below 0.9. Where a SMILES comes first, the peptide text is derived from it. Bridges are numbered along the chain shown (N, C = ends).

Assays:
[1] = TOX21_p53_BLA_p3_viability: Viability Assessment in the Tox21 HCT-116 p53 Agonism Beta-lactamase Assay, Phase 3 (AID 2283593);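 also: cells exposed to compound for 16 h before reading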
Outline: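 HCT116 cells, 4000/well, dosed 5 h after plating by pin transfer (217-fold dilution from DMSO stock) and incubated 16 h at 37C, 5% CO2. Viability read as ATP luminescence with CellTiter-Glo after 30 min at room temperature.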

[2] = biological target: Cellular tumor antigen p53 (Homo sapiens) (UniProt P04637); experiment: TOX21_p53_BLA_p5_ratio: Tox21 HCT-116 p53 Agonism Beta-lactamase Assay, Ratio, Phase 5 (AID 2283599)
Sequence of Cellular tumor antigen p53 (Homo sapiens) (P04637 whole entry, looked up): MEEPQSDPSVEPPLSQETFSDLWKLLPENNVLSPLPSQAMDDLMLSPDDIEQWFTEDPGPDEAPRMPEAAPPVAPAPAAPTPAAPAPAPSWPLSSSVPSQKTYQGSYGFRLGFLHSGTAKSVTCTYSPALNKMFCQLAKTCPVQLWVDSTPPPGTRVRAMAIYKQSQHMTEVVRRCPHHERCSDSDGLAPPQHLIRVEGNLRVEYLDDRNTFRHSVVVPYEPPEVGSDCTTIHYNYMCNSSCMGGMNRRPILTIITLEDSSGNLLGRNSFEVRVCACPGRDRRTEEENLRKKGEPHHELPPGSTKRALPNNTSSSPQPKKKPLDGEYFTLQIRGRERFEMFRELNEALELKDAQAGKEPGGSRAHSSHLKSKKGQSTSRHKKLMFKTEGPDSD
Outline: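 HCT-116 p53-bla cells (4000/well) plated 5 h, dosed with compound (217-fold DMSO dilution) for 16 h at 37 C; CCF4-AM substrate 2 h at room temperature. Activity is the 460/530 nm emission ratio (405 nm excitation), fitted in gain-of-signal direction versus DMSO.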

[3] = TOX21_p53_BLA_p5_viability: Viability Assessment in the Tox21 HCT-116 p53 Agonism Beta-lactamase Assay, Phase 5 (AID 2283600)
Outline: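 Cells were plated at 4000/well, rested 5 h at 37C, then given compounds in DMSO (217-fold dilution) for 16 h at 37C, 5% CO2. Following the CCF4-AM beta-lactamase read, CellTiter-Glo was added and luminescence was read after 30 min at room temperature.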

[4] = biological target: Cellular tumor antigen p53 (Homo sapiens) (UniProt P04637); experiment: TOX21_p53_BLA_p4_ratio: Tox21 HCT-116 p53 Agonism Beta-lactamase Assay, Ratio, Phase 4 (AID 2283601)
Outline: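 HCT-116 p53 beta-lactamase reporter cells (4000/well) preincubated 5 h, then compound (217-fold dilution of DMSO stock) for 16 h at 37C. CCF4-AM substrate added 2 h at room temperature; 460/530 nm emission ratio fitted upward versus DMSO.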

[5] = biological target: Cellular tumor antigen p53 (Homo sapiens) (UniProt P04637); experiment: TOX21_p53_BLA_p3_ratio: Tox21 HCT-116 p53 Agonism Beta-lactamase Assay, Ratio, Phase 3 (AID 2283596)
Outline: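 HCT116 p53-bla cells (4000/well) given compound in DMSO (217-fold dilution) after 5 h, incubated 16 h at 37C. CCF4-AM substrate 2 h at room temperature; 460/530 nm emission ratio, gain fitted against DMSO.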

[6] = TOX21_p53_BLA_p4_viability: Viability Assessment in the Tox21 HCT-116 p53 Agonism Beta-lactamase Assay, Phase 4 (AID 2283597);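 also: hits lower the luminescence signal meaning cytotoxicity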
Outline: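 HCT116 p53-bla cells (4000/well) rested 5 h at 37C, then received compounds in DMSO (217-fold dilution) for 16 h at 37C, 5% CO2. CellTiter-Glo was added after the CCF4-AM read, and luminescence was read after 30 min at room temperature.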

[7] = CCTE_Harrill_HTTr_Viability_MCF7: CCTE's 6-hour Cell Viability Assessment for the High-Throughput Transcriptomics (HTTr) Platform, in MCF-7 cells cultured in DMEM + 10% fetal bovine serum, Harrill Lab (AID 2284010; active = hit-call score of the fitted dose curve at least 0.9, where 1 is the maximum; inactive = score below 0.9)
Outline: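 Membrane integrity was scored by high-content imaging of propidium iodide dye exclusion after a 6 h exposure across an eight-point dilution series. Data were fitted bidirectionally relative to DMSO as negative control and baseline.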

[8] = CCTE_Harrill_HTTr_CellCount_MCF7: CCTE's Cell Proliferation Assessment for the High-Throughput Transcriptomics (HTTr) Platform, Harrill Lab (AID 2284012);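 also: cells exposed to compound for six hours; intended direction is loss of nuclei count meaning fewer cells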
Outline: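 MCF-7 cells were exposed for 6 h to an eight-point dilution series; Hoechst-labeled nuclei were counted by high content imaging. Curves were fitted bidirectionally against DMSO as negative control and baseline, with signal loss indicating reduced cell count.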

## FC(F)(F)c1ccccc1
[1]
  outcome: inactive
[2]
  outcome: inactive
[3]
  outcome: inactive
[4]
  outcome: inactive

## CCCC(=O)Nc1ncnc2c1ncn2[C@@H]1O[C@@H]2COP(=O)(O)O[C@H]2[C@H]1OC(=O)CCC
[1]
  outcome: inactive
[2]
  outcome: inactive
[3]
  outcome: inactive
[4]
  outcome: inactive

## CC(=O)Nc1ccc(S(=O)(=O)Nc2cc(C)on2)cc1
[1]
  outcome: inactive
[3]
  outcome: inactive

## CCOC(=O)Nc1ccc2c(c1)N(C(=O)CCN1CCOCC1)c1ccccc1S2
[1]
  outcome: inactive
[2]
  outcome: inactive
[3]
  outcome: inactive

## Cc1ccc(NC(N)=O)cc1
[1]
  outcome: inactive
[2]
  outcome: inactive
[4]
  outcome: inactive

## Cc1cccc(O)c1N
[1]
  outcome: inactive
[2]
  outcome: inactive

## CCN1CCCC(OC(=O)C(c2ccccc2)c2ccccc2)C1 (centres undefined)
[5]
  outcome: inactive

## NCC1CCC(C(=O)Oc2ccc(CCC(=O)O)cc2)CC1 (centres undefined)
[1]
  outcome: inactive
[6]
  outcome: inactive
[4]
  outcome: inactive

## CN1CCN2c3ncccc3Cc3ccccc3C2C1 (centres undefined)
[5]
  outcome: inactive

## C=CC(=O)NC(C)C
[1]
  outcome: inactive
[6]
  outcome: inactive
[4]
  outcome: inactive

## COC(=O)[C@@H](N)Cc1ccc(O)c(O)c1
[1]
  outcome: inactive
[2]
  outcome: inactive

## Cc1ccc(S(=O)(=O)NC(=O)NC2CCCC2)cc1
[1]
  outcome: inactive
[2]
  outcome: inactive
[3]
  outcome: inactive
[4]
  outcome: inactive

## CCC(O)c1ccccc1 (centres undefined)
[1]
  outcome: inactive
[3]
  outcome: inactive
[4]
  outcome: inactive

## O=C(O[C@@H](C(=O)O)[C@@H](OC(=O)c1ccccc1)C(=O)O)c1ccccc1
[1]
  outcome: inactive
[2]
  outcome: inactive
[3]
  outcome: inactive

## Cc1cc(N)c(S(=O)(=O)O)cc1Cl
[1]
  outcome: inactive
[2]
  outcome: inactive

## Cc1nnc(C(=O)NC(C)(C)c2nc(C(=O)NCc3ccc(F)cc3)c(O)c(=O)n2C)o1
[5]
  outcome: inactive

## CCC(C=O)CC
[1]
  outcome: inactive
[2]
  outcome: inactive
[4]
  outcome: inactive

## OC1CCCc2ccccc21 (centres undefined)
[1]
  outcome: inactive
[3]
  outcome: inactive
[4]
  outcome: inactive

## COc1ccc(C)cc1[N+](=O)[O-]
[1]
  outcome: inactive
[2]
  outcome: inactive
[3]
  outcome: inactive

## Cc1ccc(Cl)cc1Cl
[5]
  outcome: inactive

## CCC(=O)OC(OP(=O)(CCCCc1ccccc1)CC(=O)N1C[C@H](C2CCCCC2)C[C@H]1C(=O)O)C(C)C (some centres undefined)
[1]
  outcome: inactive
[6]
  outcome: inactive
[4]
  outcome: inactive

## c1ccc2cnncc2c1
[1]
  outcome: inactive
[2]
  outcome: inactive
[4]
  outcome: inactive

## CN(C)CCN1C(=O)c2ccccc2N(C)c2ccccc21
[5]
  outcome: inactive

## NCCCC[C@H](NC(=O)[C@@H]1CCCN1C(=O)[C@@H]1CSSC[C@H](NC(=O)CNC(=O)CNC(=O)CN)C(=O)N[C@@H](Cc2ccc(O)cc2)C(=O)N[C@@H](Cc2ccccc2)C(=O)N[C@@H](CCC(N)=O)C(=O)N[C@@H](CC(N)=O)C(=O)N1)C(=O)NCC(N)=O (H-GGGCYFQNCPKG-NH2; disulfide 4-9)
[1]
  outcome: inactive
[2]
  outcome: inactive
[3]
  outcome: inactive

## CCCCCCCCCCCC[N+](C)(C)CCCS(=O)(=O)[O-]
[1]
  outcome: inactive
[6]
  outcome: inactive
[4]
  outcome: inactive

## ONc1ccccc1
[1]
  outcome: inactive
[4]
  outcome: inactive

## CC(=O)OCC(=O)[C@@]1(O)CC[C@H]2[C@@H]3C[C@H](C)C4=CC(=O)C=C[C@]4(C)[C@H]3[C@@H](O)C[C@@]21C
[1]
  outcome: inactive
[6]
  outcome: inactive
[4]
  outcome: inactive

## CCCCC(CC)COC(=O)CC#N (centres undefined)
[1]
  outcome: inactive
[7]
  outcome: inactive
[8]
  outcome: inactive

## C[N+](C)(C)CC(O)CCl (centres undefined)
[5]
  outcome: inactive
[6]
  outcome: inactive

## N=C(N)c1ccc(C=Cc2ccc(C(=N)N)cc2O)cc1
[5]
  outcome: inactive
[6]
  outcome: inactive
[2]
  outcome: inactive

## NS(=O)(=O)c1ccc(Cl)c(S(N)(=O)=O)c1
[5]
  outcome: inactive
[6]
  outcome: inactive
[2]
  outcome: inactive
[4]
  outcome: inactive

## CC[C@@H](N)CO
[5]
  outcome: inactive
[6]
  outcome: inactive
[2]
  outcome: inactive

## C=COCCCCO
[5]
  outcome: inactive
[6]
  outcome: inactive
[2]
  outcome: inactive

## CCN(CC)CCNC(=O)c1cc(S(C)(=O)=O)ccc1OC
[5]
  outcome: inactive
[6]
  outcome: inactive
[2]
  outcome: inactive
[3]
  outcome: inactive
[4]
  outcome: inactive

## C1CCCNCCC1
[5]
  outcome: inactive
[6]
  outcome: inactive

## Oc1cc(O)cc(O)c1
[5]
  outcome: inactive
[6]
  outcome: inactive
[2]
  outcome: inactive
[3]
  outcome: inactive

## [O-][n+]1ccccc1SSc1cccc[n+]1[O-]
[5]
  AC50: 9.52 µM (active)
[6]
  outcome: inactive
[2]
  outcome: inactive
[3]
  outcome: inactive
[4]
  outcome: inactive

## O=C(CO)[C@@H](O)[C@H](O)[C@@H](O)CO
[5]
  outcome: inactive

## O=C(O)C(O)[C@H](O)[C@@H](O)[C@H](O)[C@H](O)CO (some centres undefined)
[5]
  outcome: inactive
[6]
  outcome: inactive
[2]
  outcome: inactive
[3]
  outcome: inactive
[4]
  outcome: inactive

## O=C1CCN(c2ccccc2)N1
[5]
  outcome: inactive
[6]
  outcome: inactive
[3]
  outcome: inactive

## CNS(=O)(=O)Cc1ccc2[nH]cc(CCN(C)C)c2c1
[5]
  outcome: inactive
[6]
  outcome: inactive
[2]
  outcome: inactive
[3]
  outcome: inactive

## CC(C)(O/N=C(\C(=O)N[C@@H]1C(=O)N2C(C(=O)[O-])=C(C[n+]3ccccc3)CS[C@H]12)c1csc(N)n1)C(=O)O
[5]
  outcome: inactive
[6]
  outcome: inactive
[2]
  outcome: inactive
[3]
  outcome: inactive
[4]
  outcome: inactive

## CN(C)CCCOc1nn(Cc2ccccc2)c2ccccc12
[5]
  outcome: inactive
[6]
  outcome: inactive

## CN(C)CCCSc1ccccc1NC(=O)/C=C/c1ccccc1
[5]
  outcome: inactive
[6]
  outcome: inactive

## CCCSSC(CCO)=C(C)N(C=O)Cc1cnc(C)nc1N
[5]
  outcome: inactive
[6]
  outcome: inactive

## CCN(CC)CCOc1ccccc1C(=O)CCc1ccccc1
[5]
  outcome: inactive
[6]
  outcome: inactive
